From PubChem BioAssay AID740 (SRMLSC, 2007) come the findings set out here.

Screen size: about 96,000 compounds; about 65 (0.07%) were called active. Rule as the data show it: active = inhibition above about 25%; inactive = the rest. The list comes from a sample in which actives are over-represented; it also holds similar structures and randomly drawn compounds.

This experiment can be described thus: unspecified inhibition readout at 50 µM (AID 740). To be noted: unspecified screen; active compounds read high.
Broadly, the inhibition is the change of the read-out against control, counted positive when it falls. As for `CC1(C)Cc2c(c(N3CCOCC3)nc3sc4c(NN)ncnc4c23)CS1`, the inhibition was 27.3% (active).

For `CN(C)CCNc1ncnc2c1sc1nc(N3CCOCC3)c3c(c12)CC(C)(C)SC3`, the inhibition result was “inactive”.

With `CCS(=O)(=O)Nc1cccc(-c2nc3cccnc3s2)c1C`, the inhibition is 28.6% (active).

In the case of `O=C(O)c1cc2nc(-c3ccc(F)cc3)cc(C(F)(F)F)n2n1`, the inhibition is 1.93% (inactive).

As to `O=C1NCCCc2c1oc1ccc(O)cc21`, the inhibition was 38.5% (active).

Regarding `CCOC(=O)CSc1nnc(C2CCCCC2)n1C`, the inhibition result is “inactive”.

As to `Nc1nc(Nc2cccc(C(F)(F)F)c2)nc(C(F)(F)F)n1`, the inhibition entry is “inactive”.

`Cc1cc2oc(C(=O)Nc3cccnc3)c(C)c2cc1C`: the inhibition result was “inactive”.

As to `Cc1cc(C)n(S(=O)(=O)Cc2ccccc2)n1`, the inhibition is 0.57% (inactive).

As for `Cc1ccc(CSc2nnc(-c3cccnc3)o2)cc1`, the inhibition entry is “inactive”.

For the compound `Cn1c2ccccc2c(=O)c2c(=O)n(C3CCCCC3)c(-c3cccs3)nc21`, the inhibition is 47.1% (active).

Turning to `Cc1sc2nc3c4ccccc4c(NCc4ccco4)nn3c(=O)c2c1C`, the inhibition was 26.7% (active).

Take `O=C(COC(=O)C(Cc1ccccc1)NC(=O)c1ccco1)NC1CC1` (stereo unspecified): the inhibition is 2.73% (inactive).

Consider `O=S(=O)(c1ccccc1)N1C2CCC1CC(O)(c1cccnc1)C2` (stereo unspecified), for which the inhibition is 0.08% (inactive).

As for `CCC(Oc1ccccc1)C(=O)Nc1ccc(-c2nnc(-c3ccco3)o2)cc1` (stereo unspecified), the inhibition is 28.2% (active).

As to `COc1ccc(C(=O)C(CN2CCCC2)c2ccccc2)cc1` (stereo unspecified), the inhibition was 8.35% (inactive).

Consider `CC(C)(C)c1ccc(S(=O)(=O)n2c(CN3CCOCC3)nc3ccccc32)cc1`, for which the inhibition is 0.34% (inactive).

In the case of `CC1CCCN(c2ccc(C(=O)NCc3cccs3)cn2)C1` (stereo unspecified), the inhibition was 0.47% (inactive).

In the case of `COC(=O)c1nc(-c2ccc(C)cc2)oc1N(C)C`, the inhibition entry was “inactive”.

For the compound `O=C(Nc1ccc2nc3n(c(=O)c2c1)CCCCC3)c1ccccn1`, the inhibition is 2.45% (inactive).

Turning to `CCOC(=O)c1cnn(-c2ccccc2)c1-n1cccc1C(=O)C(=O)Nc1ccc(F)cc1`, the inhibition is 0.4% (inactive).

Take `COc1ccc(-c2cc(C(F)(F)F)nc(SCCC(=O)Nc3cc(C)on3)n2)cc1`: the inhibition entry is “inactive”.

Regarding `Cc1cc(NC(=O)c2noc3c2CCc2ccccc2-3)no1`, the inhibition result was “inactive”.

For `Cc1ccc(NC(=O)NCCCN2CCCC2=O)cc1`, the inhibition is 1.44% (inactive).

Regarding `Cc1ccccc1NC(=S)C1=C(O)c2sccc2N(C)S1(=O)=O`, the inhibition entry was “inactive”.

Consider `NS(=O)(=O)c1ccc(CCNC(=O)C2CCCN2C(=O)OCc2ccccc2)cc1` (stereo unspecified), for which the inhibition was 0.02% (inactive).

For the compound `CCOc1ccc(NCc2nnc(SCC(=O)Nc3cc(C)on3)n2-c2ccc(OC)cc2)cc1`, the inhibition result is “inactive”.

For `Cc1ccccc1NC(=O)c1ccc(NC(=O)c2ccco2)cc1`, the inhibition result is “inactive”.

Turning to `COC(=O)CC(NC(=O)c1ccco1)c1ccc(C(C)C)cc1` (stereo unspecified), the inhibition result is “inactive”.

For the compound `COc1cccc(C2=NOC(C(=O)Nc3cc(C)nn3-c3ccccc3)C2)c1OC` (stereo unspecified), the inhibition entry is “inactive”.

For the compound `CNS(=O)(=O)c1cccc(C(=O)Nc2cccc(Cl)c2)c1`, the inhibition result was “inactive”.

Take `CCCCOc1cccc(NC(=O)CSc2nccn2C)c1`: the inhibition result was “inactive”.

For `CS(=O)(=O)N1CCN(c2ccccc2NC(=O)Cc2ccc(Cl)cc2)CC1`, the inhibition was 1.42% (inactive).

Consider `CC(c1ccco1)N(C(=O)COc1ccc(Cl)cc1Cl)c1ccccn1` (stereo unspecified), for which the inhibition is 39.3% (active).

Take `CCOC(=O)/C=C1\SCC(=O)N1CC(=O)NC1CCCCC1`: the inhibition is 0.43% (inactive).

For `O=C(O)c1ccc(CN2C(=O)CSC2=S)cc1`, the inhibition entry was “inactive”.

For the compound `COc1ccccc1Cn1c(=O)c2ccccc2n2c(SCc3csc(C)n3)nnc12`, the inhibition was 0.93% (inactive).

Regarding `O=C1CSC(=S)N1Cc1cccnc1`, the inhibition is 28.6% (active).

Turning to `Clc1ccc(Nc2ncnc3c2cnn3-c2ccccc2)cc1`, the inhibition entry was “inactive”.

`CCCn1ncc(C(=O)O)c1C`: the inhibition was 0.49% (inactive).

Consider `Cc1ccc(S(=O)(=O)CC(N)=O)cc1`, for which the inhibition was 0.12% (inactive).

For `S=C(Nc1ccccc1)N1CCn2c1nc1ccccc12`, the inhibition is 69.1% (active).

For the compound `COc1ccc2c(c1OC)C(=O)OC2c1c(O)n(Cc2ccc(F)cc2)c(=O)[nH]c1=O` (stereo unspecified), the inhibition entry was “inactive”.

Regarding `CN=C(Nc1cc(C)nn1CCC#N)c1ccc(F)cc1`, the inhibition is 0.15% (inactive).

As to `CCc1c(C)nc2[nH]nc(-c3ccccc3)n2c1=O`, the inhibition is 39.6% (active).

For `COc1ccc(C2NC(=S)NC3=C2CCc2cc(OC)ccc23)cc1` (stereo unspecified), the inhibition entry was “inactive”.

As to `CCCCCn1c(=O)c(C(=O)Nc2c(C)n(C)n(-c3ccccc3)c2=O)c(O)c2ccccc21`, the inhibition was 34.4% (active).

Turning to `CCS(=O)(=O)Nc1ccc(-c2ccc(NS(=O)(=O)CC)c(OC)c2)cc1OC`, the inhibition was 0.7% (inactive).

On to `COC(=O)c1ccc2ccn(CC(=O)NC(C)C)c2c1`, for which the inhibition result is “inactive”.

Turning to `COc1ccc(Br)cc1C(=O)Nc1ccc(N2CCN(S(C)(=O)=O)CC2)cc1`, the inhibition is 0.77% (inactive).

Turning to `C=CCSc1nnc(-c2ccc(Cl)cc2Cl)o1`, the inhibition was 37.9% (active).

With `Cc1noc(C)c1CSc1nc2sc(C)c(C)c2c(=O)n1C1CCCC1`, the inhibition was 25.2% (active).

Take `O=C1CSC(=S)N1c1cccnc1`: the inhibition entry is “inactive”.

As to `CCNc1nnc(-c2ccccc2OC)s1`, the inhibition result is “inactive”.

As to `Cc1ccc2nc(SCC(=O)Nc3c(C)n(C)n(-c4ccccc4)c3=O)[nH]c2c1`, the inhibition entry is “inactive”.

Regarding `CCn1cc(C(=O)O)c(=O)c2cc(F)c(N3CCN(C(=O)Nc4ccccc4)CC3)cc21`, the inhibition was 1.47% (inactive).

`COC(=O)c1ccc(C2NC(=S)N(c3ccccc3)C(C)=C2C(=O)Nc2ccccc2OC)cc1` (stereo unspecified): the inhibition entry was “inactive”.

As to `Cc1c(NC(=O)c2ccc(F)cc2)c(=O)n(-c2ccccc2)n1C`, the inhibition entry is “inactive”.

As to `CCCN(CCC)C(=O)Cn1c(=O)n(CCCCC(=O)NC2CCCC2)c(=O)c2ccccc21`, the inhibition is 0.15% (inactive).

For `COC(=O)c1sc(S(=O)(=O)N2CCN(c3ccccc3)CC2)c(C(=O)OC)c1C`, the inhibition is 1.69% (inactive).

Consider `COc1ccc(-c2cc(C(F)(F)F)nc(N3CCN(Cc4ccccc4)CC3)n2)cc1OC`, for which the inhibition result is “inactive”.

With `Cc1nc2ccccc2c(=O)n1C1CCCCCC1`, the inhibition is 1.75% (inactive).

In the case of `Clc1cccc(CSc2nnc([C@@H]3CCCN3)o2)c1`, the inhibition entry was “inactive”.

Turning to `O=C1CCCN1CCCNc1ccc(S(=O)(=O)N2CCCCC2)cn1`, the inhibition was 0.14% (inactive).

`Cc1sc2nc3ccc(NCc4ccco4)nn3c(=O)c2c1C`: the inhibition was 3.95% (inactive).

Regarding `COCCN1C(=O)C(CC(=O)Nc2ccc(C(=O)O)cc2)SC1=Nc1ccccc1` (stereo unspecified), the inhibition was 0.58% (inactive).

On to `Cc1ccc(NC(=O)C2CCN(S(=O)(=O)c3cccs3)CC2)cc1C`, for which the inhibition was 0.17% (inactive).

Regarding `O=C(c1ccco1)N1CCN(c2cc(C(F)(F)F)nc3ncnn23)CC1`, the inhibition was 1.54% (inactive).

As for `CCc1c(C)nc2[nH]nc(-c3ccccc3C)n2c1=O`, the inhibition is 36.2% (active).

For the compound `Cc1ccccc1N(CC(=O)NC1CCCC1)C(=O)c1oc(C(C)(C)C)cc1C`, the inhibition is 2.02% (inactive).

Turning to `COc1ccccc1Cn1c(=O)c2ccccc2n2c(Sc3ncnc4sccc34)nnc12`, the inhibition is 65.1% (active).

With `O=C(NCc1ccco1)c1cc(S(=O)(=O)N2CCOCC2)ccc1Cl`, the inhibition is 0.08% (inactive).

Consider `CCC1CCCCN1C(=O)Nc1ccc(F)cc1` (stereo unspecified), for which the inhibition was 0.1% (inactive).

Take `COc1cccc(NS(=O)(=O)c2ccc3[nH]cc(C(=O)NCCC(C)C)c(=O)c3c2)c1`: the inhibition is 1.2% (inactive).

In the case of `COc1ccc(S(=O)(=O)Nc2cc(C)c(O)cc2C(C)C)cc1`, the inhibition result was “inactive”.

`O=C(CSc1nnc(Cc2ccccc2)n1Cc1ccco1)NC1CCCC1`: the inhibition was 4.05% (inactive).

`COC(=O)CSc1nnc([C@H](Cc2ccccc2)NC(=O)OC(C)(C)C)o1`: the inhibition is 0.67% (inactive).

On to `COc1ccc(NC(=O)CN2CCCC(C)C2)c([N+](=O)[O-])c1` (stereo unspecified), for which the inhibition was 0.73% (inactive).

Regarding `O=C(CSc1ccc2nnc(-c3ccncc3)n2n1)NCc1ccco1`, the inhibition was 28.9% (active).

`CSc1nnnn1-c1ccc(C(=O)OCC(=O)N2CCOCC2)cc1`: the inhibition result was “inactive”.

With `N#Cc1ccc2ccn(CC(=O)NC3CCCCC3)c2c1`, the inhibition result was “inactive”.

In the case of `COc1ccccc1Cn1c(=O)[nH]c2cccnc21`, the inhibition entry is “inactive”.

As to `Cc1ccccc1NS(=O)(=O)c1ccc(C2CNC(=O)C2)cc1` (stereo unspecified), the inhibition is 0.38% (inactive).

As for `CN1C(=O)c2cccc3c(S(=O)(=O)Nc4ccccn4)ccc1c23`, the inhibition is 3.37% (inactive).

`O=C(Nc1ccc(-c2nnc(-c3ccco3)o2)cc1)C(c1ccccc1)c1ccccc1`: the inhibition was 0.04% (inactive).

`CS(=O)(=O)c1nc(-c2cccs2)cc(C(F)(F)F)n1`: the inhibition is 26.1% (active).

As for `O=C(Nc1ccccc1)N1CCn2c1nc1ccccc12`, the inhibition was 1.31% (inactive).

`Cc1ccc(NC(=S)C2=C(O)c3ccccc3N(C)S2(=O)=O)cc1`: the inhibition was 9.88% (inactive).

`CC#CCCC(=O)N1C=Cc2ccccc2C1C#N` (stereo unspecified): the inhibition result is “inactive”.

For `CCCCN(CC)CCNc1c(N2CCN(C(=O)OCC)CC2)c(=O)c1=O`, the inhibition entry was “inactive”.

Regarding `O=C(c1cnn2c(C(F)(F)F)cc(-c3ccccc3)nc12)N1CCOCC1`, the inhibition was 37.1% (active).

For the compound `O=C(CC(c1ccccc1)c1ccccc1)Nc1ccc(Cl)cn1`, the inhibition result was “inactive”.

In the case of `O=c1c2ccccc2nc2c3ccccc3c(NCc3ccco3)nn12`, the inhibition was 0.85% (inactive).

As to `COc1ccc([C@H]2[C@H](C(=O)C(C)(C)C)N3N=Cc4ccccc4C3[C@]23N=C(c2ccccc2)OC3=O)cc1` (stereo partly specified), the inhibition result is “inactive”.

In the case of `O=C(CSc1ccc2nnc(-c3ccccc3)n2n1)NCc1ccco1`, the inhibition was 3.91% (inactive).

Take `CC(=O)Nc1cc(C(C)C)c(O)c(C(C)C)c1`: the inhibition is 0.28% (inactive).

In the case of `CCN(CC)c1ccc(NC(=O)c2cc(Cl)ccc2OC)cc1`, the inhibition result is “inactive”.

Take `CC(C)NC(=O)CSc1nnc2sc3ccccc3n12`: the inhibition was 29.1% (active).

On to `O=C(CN1CCN(c2ncccn2)CC1)NCCC1=CCCCC1`, for which the inhibition is 50.1% (active).

In the case of `CS(=O)(=O)c1nc(-c2ccccc2)cc(C(F)(F)F)n1`, the inhibition result was “inactive”.

Consider `COc1cccc(-c2nc(CS(=O)(=O)CC(=O)N3CCc4ccccc43)c(C)o2)c1`, for which the inhibition result was “inactive”.

With `COc1cccc(CNC(=O)CCS(=O)(=O)c2cccc3nsnc23)c1`, the inhibition is 0.1% (inactive).

Consider `Cn1nc([N+](=O)[O-])nc1Sc1ccc(C(C)(C)C)cc1`, for which the inhibition is 9.59% (inactive).

As for `CCOC(=O)/C=C1\SCC(=O)N1CC(=O)NC(C)C`, the inhibition was 0.15% (inactive).

`COc1ccc(CCN(Cc2cc3cc(C)c(C)cc3nc2Cl)C(=O)C2CC2)cc1`: the inhibition result is “inactive”.

For the compound `CCCCCC(O)CCc1n[nH]c(=S)n1-c1ccccc1` (stereo unspecified), the inhibition result was “inactive”.
